According to PubChem BioAssay (Tox21):
Inconclusive results are not listed. Entries that show only a call come without a potency. A number with no mark means an inactive call. The source made the active and inactive calls. Calls come from the whole dose curve.

Experiment: qHTS assay to identify small molecule agonists of the progesterone receptor (PR) signaling pathway - cell viability counter screen (AID 1346799); note: nearly all actives have a fitted effect of over 45% in size
Details: PR-UAS-bla HEK293T viability, CellTiter-Glo luminescence, 16 h; series mostly up to 92.4 µM
Excerpt: National Center for Advancing Translational Sciences [NCATS]
NIH Chemical Genomics Center [NCGC]
U.S. Environmental Protection Agency [EPA]
National Institutes of Environmental Health Sciences [NIEHS]
National Toxicology Program [NTP]
U.S. Food and Drug Administration [FDA]
Progesterone receptor (PR), a nuclear hormone receptor, plays an important role in development, metabolic homeostasis and reproduction. It is activated by the steroid hormone progesterone. Endocrine disrupting chemicals (EDCs) and their interactions with steroid hormone receptors like PR causes disruption of normal endocrine function. To identify the compounds that stimulate PR signaling, a PR-UAS-bla GripTite cell line i.e. PR-UAS-bla HEK293T (Invitrogen, Carlsbad, CA, USA) containing a beta-lactamase reporter gene under the control of an UAS response element was used to screen Tox21 10K compound library. The cytotoxicity of the Tox21 compound library against the PR-bla cell line was tested in parallel by measuring the cell viability using CellTiter-Glo assay in the same wells.
Tox21 Assay Protocol Summary:
PR-UAS-bla HEK293T cells were dispensed at 3,000 cells/5 uL of assay medium containing 2% charcoal stripped FBS per well into black wall/clear-bottom 1536-well plates using a Multidrop Combi (ThermoFisher Scientific, Waltham, MA) dispenser. After the assay plates were incubated at a 37C and 5% CO2 for 6 hr, 23 nL of compounds dissolved in DMSO, positive controls or DMSO only was transferred to the assay plate by a Pintool station (Kalypsys, San Diego, CA). The plates were incubated at 37C and 5% CO2 for 16 hr. Then 1 uL of LiveBLAzer B/G FRET substrate was added using a Flying Reagent Dispenser (FRD, Aurora Discovery, San Diego, CA), the plates were incubated at room temperature for 2 hours, and fluorescence intensity was measured by an Envision plate reader (PerkinElmer, Shelton, CT). For cell viability readout that measures cytotoxicity, 4 uL/well of CellTiter-Glo reagent was added into the assay plates using a FRD. After 30 min incubation at room temperature, the luminescence intensity in the plates was measured using a ViewLux (PerkinElmer) plate reader.
Potency is the fitted concentration of half-maximal effect.

| Compound | Potency | activity change, negative = cytotoxicity |
| --- | --- | --- |
| O=C(Nc1ccc(F)cc1F)c1cccnc1Oc1cccc(C(F)(F)F)c1 | inactive | – |
| COc1ccc2c(c1OC)C(=O)O[C@@H]2[C@H]1c2cc3c(cc2CCN1C)OCO3 | inactive | – |
| CC(=O)O.CC(=O)O.CC(=O)O.CC(=O)O.CC(=O)O.CC(=O)O.CC(=O)O.O.O.[Cr].[Cr].[Cr] | inactive | – |
| O=S(=O)(NS(=O)(=O)C(F)(F)F)C(F)(F)F | inactive | – |
| O=[N+]([O-])c1ccc(Cl)c(Cl)c1Cl | inactive | – |
| O=NN(CCO)CCO | inactive | – |
| [O]=[Cr][O][Cr]=[O] | inactive | – |
| C=CCOC(=O)c1ccccc1N | inactive | – |
| CC(Cl)CCl (stereo not given) | inactive | – |
| CSC(C)(C)/C=N/O | inactive | – |
| NC(=O)C(Cl)Cl | inactive | – |
| c1ccc2c(c1)cc1ccc3cccc4ccc2c1c34 | inactive | – |
| Cc1nn(-c2cc(NS(C)(=O)=O)c(Cl)cc2Cl)c(=O)n1C(F)F | inactive | – |
| CC(C)Br | inactive | – |
| CC(=O)[O-].CC(=O)[O-].CC(=O)[O-].[Sb+3] | – | 7.1% [at 3.27 µM] |
| CCCCC(CC)COC(=O)OOC(C)(C)C (stereo not given) | inactive | – |
| CC(C)=CC1C(C(=O)OC(C#N)c2cccc(Oc3ccccc3)c2)C1(C)C (stereo not given) | inactive | – |
| Cc1ccc([N+](=O)[O-])[c]2c1[O][Hg]2 | 5.31 µM (active) | – |
| O=C(O)CCCCCCNC1c2ccccc2CCc2ccccc21 | inactive | – |
| CCc1cccc(C)c1N(C(=O)CCl)[C@@H](C)COC | inactive | – |

| Compound | Potency | activity change, negative = cytotoxicity |
| --- | --- | --- |
| O=C1C(Cl)=C(Cl)C(=O)C(Cl)=C1Cl | inactive | – |
| CC(Cc1ccc(OCC(=O)O)cc1)NCC(O)c1csc(C(F)(F)F)n1 (stereo not given) | inactive | – |
| CC(C)C(Br)C(=O)NC(N)=O (stereo not given) | inactive | – |
| Oc1ccc([C@H]2CNCc3c2ccc(O)c3O)cc1O | inactive | – |
| CC(C)(C)c1ccc(OP(=O)(Oc2ccccc2)Oc2ccccc2)cc1 | inactive | – |
| CCCC[N+]1(C)CCCC1 (tested in a mixture with another compound) | inactive | – |
| CCC[CH2][Sn]([CH2]CCC)([O]C(C)=O)[O]C(C)=O | 0.978 µM (active) | – |
| Cc1c([N+](=O)[O-])cc2c(c1[N+](=O)[O-])C(C)(C)CC2(C)C | inactive | – |
| COc1c2c(cc3c1OCO3)CCN(C)C2 | inactive | – |
| CC(Cc1ccc2c(c1)OCO2)NO (stereo not given) | inactive | – |
| N#Cc1ccc(N(CC(N)=O)CC(F)(F)F)cc1C(F)(F)F | inactive | – |
| CNC(C)(C)Cc1ccccc1 | inactive | – |
| CC(=O)C(Cl)C(=O)N(C)C (stereo not given) | inactive | – |
| O=c1c2ccccc2c(=O)c2c1cc(Cl)c1[nH]c3c([nH]c12)c(Cl)cc1c(=O)c2ccccc2c(=O)c13 | inactive | – |
| CCOC(=O)CCN(SN(C)C(=O)Oc1cccc2c1OC(C)(C)C2)C(C)C | inactive | – |
| BrCC(Br)(Br)Br | inactive | – |
| CCCCn1cc[n+](C)c1 (tested in a mixture with another compound) | inactive | – |
| O=[N+]([O-])c1ccc(CCl)cc1 | inactive | – |
| COCCC#N | inactive | – |
| C#CC1(O)CCCCC1 | inactive | – |
